CSC inhib: blocks cancer stem cells. cancer stem cell-like cells viability, luminescence. inhibition, % at 7.5 µM. hit rate 1.1% among 300,000; in the data active = inhibition above about 75%; tested in HMLE shEcad cells
Beta apoptosis: beta cell apoptosis inhibition; INS-1E cytokine-induced death, ATP luminescence, 48 h; percent of positive-control rescue, neutral wells zero; protection from apoptosis, % (no concentration beside the values); hit rate 0.8% among 300,000; AID 435005;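 active = Every replicate reaches about 75%, or at least half do and their mean reaches it too, limit read from the data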;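 note: 0% = cytokine-treated negative control wells and 100% = positive control rescue; higher means more ATP so stronger rescue from cytokine killing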
MPTP inh: permeability transition pore inhibition; isolated mouse mitochondria, Ca2+ swelling absorbance, 30 min; inhibition, % at 10 µM; hit rate 1.4% among 360,000; AID 602449;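 active = inhibition of 50% or more, scaled per plate between neutral and stimulator controls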;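 note: 0% = DMSO wells given calcium and 100% = 1 mM EGTA wells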
Mdm2 MdmX PPI: inhibitors of human Mdm2/MdmX interaction; inhibition, % at 8 µM; O15151+Q00987; hit rate 3% among 330,000; SaOS-2 split-luciferase Mdm2/MdmX complementation, luminescence;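 active = inhibition of at least 50% at 8 µM in the primary screen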
SKKanGAS inh: blocks kanamycin growth of S. pyogenes SKKanGAS strain | BacTiter-Glo, 6 h | inhibition, % at 7.5 µM | hit rate 1.3% among 300,000 | AID 1662;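 active = mean replicate score, as percent of positive control median, at least 50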;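 note: strain carries kanamycin resistance gene driven by streptokinase promoter and grows in 40 µg/ml kanamycin; loss of luminescence reflects streptokinase promoter inhibition or plain growth inhibition; 0% = median of DMSO wells and 100% = positive control at its reference dose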
NR3A LBD binder: NR3A (human) ligand-binding domain modulation. NR3A LBD differential scanning fluorimetry, Tm shift; 0% = protein alone, 100% = glycine-bound protein. Tm shift relative to glycine control, % at 25 µM. hit rate 2.5% among 340,000. AID 1259313;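 active = melting temperature shift of at least 10% of the positive control shift, at one fixed dose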
Mdm2 MdmX conf: human Mdm2/MdmX binding inhibition, confirmed. shares compounds with Mdm2 MdmX PPI. luminescent assay. inhibition, % at 8 µM. hit rate 55% among 10,000. AID 489028; in the data active = inhibition above about 40%
FLuc counter: inhibits full-length luciferase, flagging false Mdm2/MdmX hits | shares compounds with Mdm2 MdmX PPI | SaOS-2 full-length luciferase counterscreen, luminescence | inhibition, % at 8 µM | hit rate 77% among 6,200 | AID 504607;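 active = mean inhibition at 8 µM reaching about 37%, which flags the compound as non-specific, limit read from the data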;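 note: p53-null SaOS-2 cells with luciferase driven by a doxycycline-inducible promoter; compound on cells about two nights before reading with doxycycline added after day one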
Starred values were filed as active, the others as inactive; ? = inconclusive; · = no result given. An excerpt weighted towards active compounds, which were near 6.9% of everything screened.

SMILES | CSC inhib | Beta apoptosis | MPTP inh | Mdm2 MdmX PPI | SKKanGAS inh | NR3A LBD binder | Mdm2 MdmX conf | FLuc counter
Cc1cc2occ(CC(=O)Nc3nnc(C4CC4)s3)c2cc1C | · | -11 | 2 | -4 | · | -3 | · | ·
CCOc1cc(NC(=S)NCCCN2CCOCC2)c(OCC)cc1NC(=O)C1CC1 | -4 | · | 0 | -37 | -2 | -5 | · | ·
Cc1ccc2nc(NC(=O)C3CCN(c4ncnc5sc(C)c(C)c45)CC3)sc2c1 | -3 | 3 | -1 | 29 | 26 | 2 | · | ·
Nc1ccccc1C(=O)NNC1=C(C(=O)C(F)(F)F)CCC1 | 19 | -13 | 21 | 53* | -2 | 3 | 49* | 148*
COC(=O)c1c(NC(=O)Cc2ccccc2)sc2c1CCN(C(C)C)C2 | -5 | 0 | 0 | -6 | 1 | 1 | · | ·
Cc1oc(-c2ccc(Cl)cc2)cc1C(=O)/C(C#N)=C/Nc1ccccc1 | 5 | -3 | 4 | 62* | 2 | -2 | 10 | ·
Cc1cc(C)c(O)c(-c2n[nH]c3c2C(c2cccc(O)c2)N(Cc2ccco2)C3=O)c1 (stereo not given) | ? | 7 | 9 | 37 | 23 | 0 | · | ·
Oc1ccccc1CNc1ccc(Br)cn1 | 7 | -11 | -1 | 78* | 8 | -4 | 68* | 29
COc1ccc(OCC(=O)NNC(=S)NC(=O)c2ccc([N+](=O)[O-])cc2)cc1 | 24 | 0 | 1 | -24 | -2 | 1 | · | ·
COc1ccc2cc3c(N)nn(C(=O)Cc4ccccc4OC)c3nc2c1 | 1 | -4 | 0 | 72* | -1 | 6 | 67* | 62*
O=C(Nc1nccs1)c1nc[nH]c1C(=O)NCc1ccccc1 | 51 | -7 | -1 | 51* | · | 0 | 0 | ·
CSc1nnc(NC(=O)c2nc(S(=O)(=O)Cc3cccc(C)c3)ncc2Cl)s1 | 110* | -29 | -2 | 100* | 12 | 0 | 92* | 50*
COc1ccc(C(=O)c2cnc3ccccc3c2-c2ccccc2)cc1 | 18 | -21 | 0 | 57* | -3 | -1 | 23 | ·
COc1ccccc1N1CC=C(c2cccc([N+](=O)[O-])c2)NC1=O | -7 | -4 | 2 | -15 | 0 | 0 | · | ·
COc1ccc(C(CNC(=O)c2ccc(S(=O)(=O)Nc3ccccc3OC)cc2)N2CCCC2)cc1 (stereo not given) | · | · | -1 | · | · | 2 | · | ·
COc1ccc2cc(C)c(SCC(=O)Nc3cc(C)on3)nc2c1 | · | · | 3 | 50 | 1 | 1 | 10 | ·
COc1c2ccoc2nc2c(OC)c(OC[C@@H](O)C(C)(C)O)ccc12 | -6 | 3 | -1 | -10 | · | 1 | · | ·
O=C(CNC(=O)C(c1ccccc1)c1ccccc1)N/N=C\c1cccc(O)c1 | 3 | -2 | 1 | -6 | 19 | -25 | · | ·
Cc1ccc2[nH]c(=O)c(-c3noc(CC(C)C)n3)cc2c1 | -5 | 0 | 1 | -5 | 6 | -1 | · | ·
CC(C)N1CCc2c(sc(NC(=O)c3ccc([N+](=O)[O-])o3)c2C(N)=O)C1 | -7 | 71 | 1 | 89* | ? | · | 94* | 19
CC1=C(C(=O)Nc2ccc(CC(=O)NCc3ccc(OC(C)C)cc3)cc2)SCCO1 | -11 | 18 | 1 | 5 | 7 | -3 | · | ·
CC1=CC(=O)C=C(C)C1=NOc1ccccc1[N+](=O)[O-] | -16 | 0 | 1 | 72* | 3 | -13 | 14 | ·
O=C(O)COc1ccccc1/C=C1\SC(=S)N(NC(=O)c2ccccc2O)C1=O | -4 | 0 | -2 | 22 | -5 | -2 | · | ·
COc1ccc(CNCC(O)(c2ccccc2)c2ccc(Cl)cc2)cc1 (stereo not given) | 10 | 8 | 11 | 50* | 3 | 5 | 4 | ·
CC(=O)N1CCN(C(=O)CSc2nc3c(cnn3-c3ccccc3)c(=O)[nH]2)CC1 | -4 | 0 | -1 | 10 | 7 | 0 | · | ·
